Measured values: PubChem BioAssay
The source made the active and inactive calls.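 Rule for the calls: active = inhibition over a set limit, the all-compound mean plus 3 SD, in both replicate runs; inconclusive = over that limit in just one replicate run; inactive = at or under that limit in both runs.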

Assay: inhibitors of the yeast RAM network, pilot screen, dse1pr::URA3 reporter, 5-FOA selection (AID 869);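 note: 0% = DMSO wells with no growth and 100% = 10 µM 1-NA-PP1 with full growth; RAM network block rescues cells from 5-FOA so hits raise OD615 growth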
Settings: S. cerevisiae dse1pr::URA3 5-FOA growth, OD615, 2 d; at 10 µM; stronger effect = higher value; strain carries analog-sensitive mutant Cbk1 kinase

inhibition, inactive:
O=C(CSc1ccccn1)c1ccc(F)cc1 2.88%
O=C(CCn1c(=O)oc2ccccc21)NCc1ccc2c(c1)OCO2 2.35%
COc1ccc(-n2c(=O)c3ccccc3n(CC(=O)NC3CCCC3)c2=O)c(OC)c1 2.04%
O=C(Nc1ccc(F)cc1)C1CCCN(S(=O)(=O)c2cccc3cccnc23)C1 (stereo not given) 2.16%
COc1ccc(CCNC(=O)CCn2c(=O)oc3ccccc32)cc1OC 1.47%
O=C(CCS(=O)(=O)c1cccc2nonc12)NCCc1ccccc1Cl 1.33%
Cc1ccc(S(=O)(=O)N(CC(=O)N2CCCC2)C2CCCCC2)cc1 0.685%
Cc1ccc(N2C(=O)C(Cl)=C(NCCO)C2=O)c(C)c1 2.02%
Cc1cccn2cc(-c3ccc(F)cc3)nc12 1.56%
CSc1nc2ccc(NS(=O)(=O)c3ccc4c(c3)OCCO4)cc2s1 0.865%
Cc1cc(Nc2ccc3c(c2)OCCO3)n2nc(C)nc2n1 2.84%
O=C(COc1ccc(S(=O)(=O)NC2CCCCC2)cc1)Nc1ccc2c(c1)OCCO2 2.25%
COc1ccc(OC)c2c1sc(=NC(=O)CN1C(=O)CCC1=O)n2C 1.16%
Cc1occc1C(=O)Nc1nnc(-c2ccncc2)s1 0.705%
Cc1nnc(SCC(=O)Nc2ccc3c(c2)OCO3)o1 1.41%
O=C(CSC1=NS(=O)(=O)c2ccccc21)Nc1ccccc1 -0.07%
CCOC(=O)Cc1csc(NC(=O)COc2ccc(N(C)S(=O)(=O)c3cccs3)cc2)n1 0.12%
Cn1cc(SCC(=O)N2CCN(c3ccccc3)CC2)c2ccccc21 1.52%
COc1ccc(C(=O)Nc2ccc(Cl)cc2C(=O)NCc2ccco2)cc1OC 0.625%
Cc1cccc(N=C(N2CCOCC2)P(=O)(N2CCOCC2)N2CCOCC2)c1 3.29%
COc1cccc(-n2c(Cc3cc(=O)[nH]c(=O)[nH]3)nnc2SCC(=O)Nc2ccccc2)c1 1.61%
Cc1ccc(C)c(SCC(=O)OCC(=O)Nc2ccc(S(=O)(=O)N3CCOCC3)cc2)c1 1.02%
CC(C)n1c(NCc2cc(Cl)ccc2O)nc2ccccc21 -0.06%
c1ccc2c(c1)CCN(c1nc3ccccc3n3cnnc13)C2 0.5%
CC1CCN(S(=O)(=O)c2ccc(NC(=O)c3cccs3)cc2)CC1 0.115%
CCCCOc1ccc(C2(C)CC(=O)NC2=O)cc1 (stereo not given) 0.425%
COc1ccc(C2C(C(=O)Nc3cccnc3)=C(C)Nc3nc(-c4ccco4)nn32)cc1 (stereo not given) 0.55%
CN(CCNC(=O)C1CC(=O)N(C2CCCC2)C1)Cc1ccccc1 (stereo not given) 0.74%
O=C(NCCCN1CCCC1=O)c1ccccc1NS(=O)(=O)c1ccc(F)cc1 1.57%
CCOC(=O)c1sc2nc3n(c(=O)c2c1C)CCCCC3 0.475%
CS(=O)(=O)N(CC(=O)NCc1ccco1)c1ccc(Cl)c(C(F)(F)F)c1 0.705%
CC(NS(=O)(=O)c1ccc(Br)cc1)C(c1cccs1)N1CCN(C)CC1 (stereo not given) 0.53%
CCOC(=O)C1Cn2c(nc3c(c2=O)C(C)(CC)Cc2ccccc2-3)S1 (stereo not given) 1.5%
COc1cccc(N2CCN(c3ncnc4c3cnn4-c3ccc(C)cc3C)CC2)c1 1.66%
COc1ccc(N2CSC3=C(C#N)C(c4ccc(OC)c(OC)c4)CC(=O)N3C2)c(OC)c1 (stereo not given) 1.88%
COc1ccc(-n2cnnc2)cc1 1.05%
COc1ccc(OCc2nnc3n2N=C(c2ccc(OC)cc2)CS3)cc1 2.15%
O=C(Nn1nnnc1Nc1ccccc1)C12CC3CC(CC(C3)C1)C2 2.17%
Cc1ccc(CCNC(=O)CS(=O)Cc2nc(-c3cccc(C)c3)oc2C)cc1 (stereo not given) 2.59%
COCCCNC(=O)Cn1ncc2ccsc2c1=O -0.05%
